# In the supplement of paper PMC10849652:
# Targets with a hit are over-represented here; the source holds about 7,900 in all. About 0.6% of all pairs of compound and target were hits. A number with no mark means an inactive call.
# What was measured:
# Assay in all cases: log2 fold change, soluble protein after heating vs DMSO (PISA); higher = thermal stabilisation; K562 cells, 10 uM, 30 min; active = over 0.2 and 3.5 SD of the protein, either way, in both replicates (recomputed)
# [1] = compound: Cc1ccc(NC(=O)c2ccc(CN3CC[C@H](N(C)C)C3)c(C(F)(F)F)c2)cc1Nc1nccc(-c2cncnc2)n1 [bafetinib]
# In short: (§1)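 For each measurement, 10 μM compound was applied for 30 min to K562 cells at 2×10^6 cells/mL. Aliquots were heated for 3 min across 48°C-58°C, pooled, and extracted in PBS with 0.5% NP-40 at 4°C; the supernatant after 21,000xg for 90 min was soluble protein. This was quantified by TMTpro 16plex LC-MS/MS with channel sums equalised, and thermal stability was reported relative to control samples from duplicates, on a log2 fold-change scale.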
# [2] = compound: Cc1cccc(CC(=O)N2CCc3c2ccc(-c2cn(C)c4ncnc(N)c24)c3F)n1
# In short: as §1
# [3] = compound: Cc1cn(-c2cc(NC(=O)c3ccc(C)c(Nc4nccc(-c5cccnc5)n4)c3)cc(C(F)(F)F)c2)cn1 [nilotinib]
# In short: as §1
# [4] = compound: Cc1nc(Nc2n[nH]c3c2CN(C(=O)N[C@H](CN(C)C)c2ccccc2)C3(C)C)c2sccc2n1
# In short: as §1
# [5] = compound: Cc1nc(Nc2ncc(C(=O)Nc3c(C)cccc3Cl)s2)cc(N2CCN(CCO)CC2)n1 [dasatinib]
# In short: as §1
# [6] = compound: Cc1ncc(-c2ccnc(Nc3ccc(S(C)(=O)=O)cc3)n2)n1C(C)C
# In short: as §1
# [7] = compound: Cn1cc(-c2ccc3c(c2)CCN3C(=O)Cc2cccc(C(F)(F)F)c2)c2c(N)ncnc21
# In short: as §1
# [8] = compound: Cn1cc(-c2ccc3nnc(C(F)(F)c4ccc5ncccc5c4)n3n2)cn1
# In short: as §1
# [9] = compound: Cn1cncc1[C@@](N)(c1ccc(Cl)cc1)c1ccc2c(c1)c(-c1cccc(Cl)c1)cc(=O)n2C [tipifarnib]
# In short: as §1
# [10] = compound: FC(F)(F)c1ccc(/C=C/c2nc(COc3ccc(CCCCn4ccnn4)cc3)co2)cc1 [mubritinib]
# In short: as §1
# UniProt Q16594, sequence (Q16594 whole entry, looked up): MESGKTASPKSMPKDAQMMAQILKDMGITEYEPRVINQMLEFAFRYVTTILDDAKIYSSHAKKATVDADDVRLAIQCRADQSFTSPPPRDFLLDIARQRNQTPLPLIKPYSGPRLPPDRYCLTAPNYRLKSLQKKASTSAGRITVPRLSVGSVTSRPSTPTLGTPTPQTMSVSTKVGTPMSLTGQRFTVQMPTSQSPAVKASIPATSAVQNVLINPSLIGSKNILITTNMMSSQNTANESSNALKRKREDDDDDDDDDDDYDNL
# UniProt Q92609, sequence (Q92609 whole entry, looked up): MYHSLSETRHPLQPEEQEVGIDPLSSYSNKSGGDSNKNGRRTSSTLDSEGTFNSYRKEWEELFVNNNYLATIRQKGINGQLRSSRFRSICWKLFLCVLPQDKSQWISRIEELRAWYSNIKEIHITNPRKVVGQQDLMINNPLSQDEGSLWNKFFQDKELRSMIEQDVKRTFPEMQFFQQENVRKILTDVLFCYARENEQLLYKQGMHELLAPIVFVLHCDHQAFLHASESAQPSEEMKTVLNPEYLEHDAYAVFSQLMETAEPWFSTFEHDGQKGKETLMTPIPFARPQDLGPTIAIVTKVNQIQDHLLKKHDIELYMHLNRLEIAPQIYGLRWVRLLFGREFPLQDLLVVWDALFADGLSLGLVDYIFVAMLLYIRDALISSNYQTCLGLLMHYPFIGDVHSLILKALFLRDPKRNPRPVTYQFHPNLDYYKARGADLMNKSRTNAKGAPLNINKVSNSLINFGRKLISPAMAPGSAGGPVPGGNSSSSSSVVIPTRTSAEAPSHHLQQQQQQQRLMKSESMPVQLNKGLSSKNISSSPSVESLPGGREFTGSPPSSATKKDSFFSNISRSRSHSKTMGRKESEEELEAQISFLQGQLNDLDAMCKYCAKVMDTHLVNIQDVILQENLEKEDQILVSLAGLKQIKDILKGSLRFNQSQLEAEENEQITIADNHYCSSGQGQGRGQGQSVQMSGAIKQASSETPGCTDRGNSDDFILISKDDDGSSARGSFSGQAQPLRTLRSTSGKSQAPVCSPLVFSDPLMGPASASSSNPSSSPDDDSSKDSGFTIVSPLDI
# UniProt Q9BW92, sequence (Q9BW92 whole entry, looked up): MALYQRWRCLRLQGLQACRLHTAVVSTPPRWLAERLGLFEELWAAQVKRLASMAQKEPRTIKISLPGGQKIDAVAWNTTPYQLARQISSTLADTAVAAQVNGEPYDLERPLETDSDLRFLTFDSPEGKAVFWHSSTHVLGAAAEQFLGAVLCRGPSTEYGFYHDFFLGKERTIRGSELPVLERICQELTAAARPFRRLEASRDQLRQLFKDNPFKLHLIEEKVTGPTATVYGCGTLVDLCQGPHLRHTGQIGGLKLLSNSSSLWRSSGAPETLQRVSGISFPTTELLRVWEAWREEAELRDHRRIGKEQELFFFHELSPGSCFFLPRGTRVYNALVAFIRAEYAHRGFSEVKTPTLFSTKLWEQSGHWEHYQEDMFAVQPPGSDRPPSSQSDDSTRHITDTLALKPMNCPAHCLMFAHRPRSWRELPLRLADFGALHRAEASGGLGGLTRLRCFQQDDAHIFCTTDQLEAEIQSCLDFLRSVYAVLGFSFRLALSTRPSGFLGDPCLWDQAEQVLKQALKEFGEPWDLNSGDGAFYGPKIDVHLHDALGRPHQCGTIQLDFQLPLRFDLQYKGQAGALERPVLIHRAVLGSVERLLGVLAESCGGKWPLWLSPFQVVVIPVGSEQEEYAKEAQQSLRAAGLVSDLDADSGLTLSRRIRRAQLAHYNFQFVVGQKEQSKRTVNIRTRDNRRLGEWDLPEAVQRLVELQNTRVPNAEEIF
# UniProt Q8N1S5, sequence (Q8N1S5 whole entry, looked up): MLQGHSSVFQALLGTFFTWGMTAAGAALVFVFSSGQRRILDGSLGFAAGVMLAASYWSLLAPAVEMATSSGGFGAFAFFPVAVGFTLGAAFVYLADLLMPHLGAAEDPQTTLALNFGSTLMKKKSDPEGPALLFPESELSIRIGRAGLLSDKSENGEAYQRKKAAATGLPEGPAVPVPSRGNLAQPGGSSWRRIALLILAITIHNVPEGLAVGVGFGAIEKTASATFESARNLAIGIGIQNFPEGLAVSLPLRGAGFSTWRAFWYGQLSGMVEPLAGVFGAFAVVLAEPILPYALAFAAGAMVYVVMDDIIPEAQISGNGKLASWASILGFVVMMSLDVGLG
# UniProt Q9Y4R8, sequence (Q9Y4R8 whole entry, looked up): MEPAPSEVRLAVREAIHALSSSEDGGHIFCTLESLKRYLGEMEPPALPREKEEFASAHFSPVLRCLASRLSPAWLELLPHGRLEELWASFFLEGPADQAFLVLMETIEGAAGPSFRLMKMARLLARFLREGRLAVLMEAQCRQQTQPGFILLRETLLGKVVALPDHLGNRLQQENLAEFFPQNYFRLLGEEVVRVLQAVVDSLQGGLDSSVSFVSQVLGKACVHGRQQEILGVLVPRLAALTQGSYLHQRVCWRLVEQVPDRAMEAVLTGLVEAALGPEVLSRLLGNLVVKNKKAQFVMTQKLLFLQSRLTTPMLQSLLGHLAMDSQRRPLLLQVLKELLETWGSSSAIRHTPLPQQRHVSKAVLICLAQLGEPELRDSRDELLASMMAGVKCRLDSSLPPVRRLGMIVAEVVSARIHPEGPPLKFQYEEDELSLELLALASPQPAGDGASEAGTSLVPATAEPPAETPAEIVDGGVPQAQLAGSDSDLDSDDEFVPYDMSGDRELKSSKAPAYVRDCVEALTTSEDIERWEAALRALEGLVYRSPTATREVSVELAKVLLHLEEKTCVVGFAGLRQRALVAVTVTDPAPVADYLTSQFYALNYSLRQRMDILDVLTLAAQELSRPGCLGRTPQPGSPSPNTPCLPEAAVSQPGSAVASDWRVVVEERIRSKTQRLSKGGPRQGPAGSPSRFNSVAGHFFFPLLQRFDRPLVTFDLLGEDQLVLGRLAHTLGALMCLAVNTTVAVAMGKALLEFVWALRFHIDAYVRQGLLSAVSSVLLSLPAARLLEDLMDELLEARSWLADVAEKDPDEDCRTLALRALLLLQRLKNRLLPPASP
# UniProt P50225, sequence (P50225 whole entry, looked up): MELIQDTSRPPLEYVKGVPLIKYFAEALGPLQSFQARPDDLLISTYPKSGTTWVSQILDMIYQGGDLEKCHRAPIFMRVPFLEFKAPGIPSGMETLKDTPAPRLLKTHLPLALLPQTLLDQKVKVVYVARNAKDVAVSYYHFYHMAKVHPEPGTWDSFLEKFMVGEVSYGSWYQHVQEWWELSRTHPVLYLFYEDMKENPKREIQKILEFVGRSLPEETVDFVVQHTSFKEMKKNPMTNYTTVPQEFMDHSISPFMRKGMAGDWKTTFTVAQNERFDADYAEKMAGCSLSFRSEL
# UniProt Q07157, sequence (Q07157 whole entry, looked up): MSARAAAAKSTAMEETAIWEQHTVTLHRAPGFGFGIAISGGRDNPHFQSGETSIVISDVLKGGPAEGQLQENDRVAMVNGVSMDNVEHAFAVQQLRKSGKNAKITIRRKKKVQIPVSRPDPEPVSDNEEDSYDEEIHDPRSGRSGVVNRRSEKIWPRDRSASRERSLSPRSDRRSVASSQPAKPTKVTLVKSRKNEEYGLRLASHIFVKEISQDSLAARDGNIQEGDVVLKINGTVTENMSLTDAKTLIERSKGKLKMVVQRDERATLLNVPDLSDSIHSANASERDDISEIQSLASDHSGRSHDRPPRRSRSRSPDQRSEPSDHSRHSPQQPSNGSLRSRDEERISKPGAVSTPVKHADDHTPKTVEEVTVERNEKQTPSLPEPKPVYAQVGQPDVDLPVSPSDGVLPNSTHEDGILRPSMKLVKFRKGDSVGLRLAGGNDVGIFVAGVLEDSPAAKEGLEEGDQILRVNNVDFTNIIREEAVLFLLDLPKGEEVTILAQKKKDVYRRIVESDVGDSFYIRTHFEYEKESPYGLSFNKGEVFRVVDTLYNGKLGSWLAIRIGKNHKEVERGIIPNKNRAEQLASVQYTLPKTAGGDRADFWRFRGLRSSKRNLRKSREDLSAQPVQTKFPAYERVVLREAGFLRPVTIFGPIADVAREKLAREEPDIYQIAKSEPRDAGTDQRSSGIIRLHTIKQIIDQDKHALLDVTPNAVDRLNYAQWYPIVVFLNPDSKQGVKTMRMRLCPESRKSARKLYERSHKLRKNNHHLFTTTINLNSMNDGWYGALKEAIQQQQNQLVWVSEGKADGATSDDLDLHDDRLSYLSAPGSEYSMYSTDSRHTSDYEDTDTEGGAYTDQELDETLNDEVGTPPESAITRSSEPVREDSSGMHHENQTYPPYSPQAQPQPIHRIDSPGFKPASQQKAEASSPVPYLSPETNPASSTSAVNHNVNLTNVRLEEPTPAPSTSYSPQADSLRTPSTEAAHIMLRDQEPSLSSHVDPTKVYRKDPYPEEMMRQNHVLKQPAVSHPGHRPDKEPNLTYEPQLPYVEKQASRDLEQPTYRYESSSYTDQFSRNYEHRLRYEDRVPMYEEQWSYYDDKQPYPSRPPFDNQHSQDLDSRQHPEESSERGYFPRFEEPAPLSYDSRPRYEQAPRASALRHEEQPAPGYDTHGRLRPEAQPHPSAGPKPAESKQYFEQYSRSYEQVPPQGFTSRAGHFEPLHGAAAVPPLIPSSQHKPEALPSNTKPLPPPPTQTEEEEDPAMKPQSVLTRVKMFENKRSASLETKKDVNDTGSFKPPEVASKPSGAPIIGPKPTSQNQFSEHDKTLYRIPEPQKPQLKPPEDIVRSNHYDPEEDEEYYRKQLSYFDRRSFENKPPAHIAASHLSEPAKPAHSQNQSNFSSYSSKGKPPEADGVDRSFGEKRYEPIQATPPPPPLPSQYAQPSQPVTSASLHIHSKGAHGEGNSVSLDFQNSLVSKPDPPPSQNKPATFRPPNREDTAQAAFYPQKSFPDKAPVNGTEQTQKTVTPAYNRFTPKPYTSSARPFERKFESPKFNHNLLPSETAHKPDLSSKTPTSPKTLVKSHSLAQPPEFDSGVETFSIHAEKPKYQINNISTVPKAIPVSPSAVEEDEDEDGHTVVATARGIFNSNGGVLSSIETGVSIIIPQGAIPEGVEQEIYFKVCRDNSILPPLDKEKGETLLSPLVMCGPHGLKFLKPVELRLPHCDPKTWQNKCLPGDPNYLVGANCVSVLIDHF
Target,log2 fold change [1],log2 fold change [2],log2 fold change [3],log2 fold change [4],log2 fold change [5],log2 fold change [6],log2 fold change [7],log2 fold change [8],log2 fold change [9],log2 fold change [10]
TJP1 (UniProt Q07157),-0.061,0.008,0.024,-0.199,-0.092,-0.037,-0.028,-0.02,-0.025,0.073
TBC1D5 isoform 2 (UniProt Q92609),-0.126,0.017,-0.076,-0.052,-0.232,0.007,-0.067,-0.005,-0.177,-0.017
SLC39A11 (UniProt Q8N1S5),-0.13,-0.043,-0.028,0.001,0.058,0.248,0.128,0.002,0.048,-0.005
TARS2 (UniProt Q9BW92),-0.081,0.114,-0.094,-0.003,-0.055,0,0.084,0.022,-0.119,0.013
TAF9 (UniProt Q16594),-0.076,-0.026,0.061,-0.031,0.146,-0.086,-0.12,-0.011,0.077,-0.005
SULT1A1 (UniProt P50225),-0.067,0.222,-0.072,-0.065,-0.172,-0.002,0.333 (active),0.353 (active),-0.097,-0.069
TELO2 (UniProt Q9Y4R8),0.069,0.158,-0.023,-0.041,-0.039,0.039,-0.058,0.046,-0.185,0.103
